From PubChem BioAssay
Only some compounds are listed: those with a hit (about 1.4% of all), similar ones and a draw of the others.
N370S GC mod: inhibitors or activators of N370S glucocerebrosidase for Gaucher disease | P04062 | N370S GC spleen homogenate, 4MU-glucoside fluorescence | Potency, µM (series often up to 59.4 µM), inactives show at the top dose activity change, negative = inhibition, hits mostly inhibitors | 330,000 compounds, 0.092% hits;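 note: potency is the fitted concentration of half-maximal effect; 0% = full enzyme activity and -100% = no enzyme basal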
p53 reactivation: mutant p53 re-activation in reporter cells; Potency, µM (top dose mostly 92.2 µM), inactives show at the highest dose activity change, positive = activation, usual class: activators; 320,000 compounds, 0.063% hits; H1299 p53-A138V BP100-luciferase reporter, luminescence, 24 h; note: potency is the fitted concentration of half-maximal effect; % of control where 0% means no effect; nearly all actives have a fitted effect of over 45% in size
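p53-null H1299 cells stably carrying temperature-sensitive p53-A138V and a BP100-luciferase reporter were pinned with compounds (4-point, 1:5 series) and held 24 hrs at 37 deg C. Luminescence was read 10 min after detection reagent.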
GLS inhibitor: glutaminase GLS (human) inhibition | GLS enzymatic activity, qHTS titration | Potency, µM (top dose mostly 45.5 µM), without a hit: at the highest dose activity change, negative = inhibition, hits mostly inhibitors | 410,000 compounds, 0.21% hits; note: potency is the fitted concentration of half-maximal effect; % is set by controls: 0 for no effect and ±100 for the full control effect
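Read-out is an Amplex red fluorescence increase coupled through glutamate oxidase and HRP, measured before and after 30 min room-temperature incubation. hKGA is in 45 mM KH2PO4 (pH 8.2) with 0.02% Tween-20; glutamine added as 1mM solution.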
TSHR antagonist: antagonists of human thyroid stimulating hormone receptor; P16473; TSHR-expressing cells, TSH-stimulated cAMP HTRF, 2 h; stronger effect = lower value; activity change, negative = inhibition, % at 11.5 µM; 330,000 compounds, 0.2% hits;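 active = activity change below a set negative limit, meaning inhibition stronger than a set level, cut at about -70% in these data; inconclusive = activity change between two set negative limits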; note: % is set by controls: 0 for no effect and ±100 for the full control effect
Target sequence (P16473 whole entry, looked up): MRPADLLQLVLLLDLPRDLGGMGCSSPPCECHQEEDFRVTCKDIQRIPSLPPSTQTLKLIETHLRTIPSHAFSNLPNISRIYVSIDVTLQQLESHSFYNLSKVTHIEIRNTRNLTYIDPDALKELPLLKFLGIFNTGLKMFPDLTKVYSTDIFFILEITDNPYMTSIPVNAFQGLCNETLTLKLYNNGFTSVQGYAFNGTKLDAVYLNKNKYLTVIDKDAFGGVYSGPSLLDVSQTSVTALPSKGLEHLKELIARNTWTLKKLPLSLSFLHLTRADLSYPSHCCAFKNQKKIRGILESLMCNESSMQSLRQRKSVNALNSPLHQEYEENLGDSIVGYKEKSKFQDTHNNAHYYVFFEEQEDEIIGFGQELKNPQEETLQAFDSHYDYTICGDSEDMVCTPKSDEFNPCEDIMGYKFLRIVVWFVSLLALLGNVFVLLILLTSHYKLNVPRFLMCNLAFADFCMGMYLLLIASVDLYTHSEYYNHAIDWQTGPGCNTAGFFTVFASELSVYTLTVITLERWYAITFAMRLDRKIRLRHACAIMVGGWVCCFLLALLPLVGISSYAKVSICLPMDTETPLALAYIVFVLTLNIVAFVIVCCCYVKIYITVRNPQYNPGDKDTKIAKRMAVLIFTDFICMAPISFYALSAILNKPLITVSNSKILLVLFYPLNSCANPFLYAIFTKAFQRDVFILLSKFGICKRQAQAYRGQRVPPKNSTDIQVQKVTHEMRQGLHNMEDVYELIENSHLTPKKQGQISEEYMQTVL
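Read-out is FRET at 665 nm (cryptate excitation 337 nm) from a cryptate-tagged anti-cAMP antibody, competed by cell cAMP against cAMP-d2. Compounds are tested on freshly harvested TSHR cells challenged with 4nM TSH (EC80) for 2 hours at 37 deg C.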
TCR act: activates T cell receptor signaling; primary human leukocytes, anti-CD3, IL-2 HTRF, 48 h; Potency, µM (highest dose often 9.22 µM), for the others: at the highest dose activation of IL-2 secretion, actives largely listed as activators; 330,000 tested, under 10 active; AID 504894; note: % of control where 0% means no effect
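TCR engagement came from a-CD3 beads alone, with compounds added to primary human leukocytes for 48 hr. Secreted IL-2 bridged europium cryptate- and d2-labelled anti-IL-2 antibodies, giving FRET emission at 665nm after 320nm excitation.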
BRCA1 expr up: increases BRCA1 expression; 380,000 compounds, 1.1% hits; Potency, µM (titrated, usually from 46.1 µM), inactives show top-dose activation, most hits filed as activators; MCF7-BRCA1-FFLuc reporter, luminescence, 48 h; response scale: scaled: vehicle 0%, 10 µM genistein 100%; AID 624202; note: potency is the fitted concentration of half-maximal effect; nearly all actives have a fitted effect of over 80% in size
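48 h compound treatment of MCF7-BRCA1-FFLuc cells (phenol-red free MEM, 37 °C), then 15 min with luciferase substrate and luminescence imaging.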
Active calls of the source: *; ? = inconclusive; nt = no result shown; [ ] = another dose, or the depositor's remark. Unless noted, calls come from the whole dose curve; as a rule, active = well fitted curve in the direction sought with a large enough effect; inconclusive = small, poorly fitted or top-dose-only effect, or another doubt; inactive = no such curve, though single readings can be large; an effect the other way counts as inactive or inconclusive.

SMILES	N370S GC mod	p53 reactivation	GLS inhibitor	TSHR antagonist	TCR act	BRCA1 expr up
Cc1ccc(-c2nn(-c3ccccc3)cc2C(=O)Nc2ccc(C(=O)O)cc2)cc1	-3%	5%	-11%	-19	-2%	10µM*
CN(C)S(=O)(=O)c1cccc(NC(=O)CCCSc2ccccc2)c1	-7%	10%	4%	-24	-5%	-32%
O=C1CC(c2ccccc2)=Nc2ccc(Br)cc2N1	7%	-1%	3%	3	3%	-59%
COc1ccc(C(=O)N/N=C/c2sc3ccccc3c2O)cc1	-3%	?	16µM*	-14	-1%[46.1 µM]	-76%
Cc1ccccc1-c1nc(Cc2ccccc2)no1	12%	?	1%	7	1%	10µM*
O=C1c2ccccc2C(=O)N1c1nc(-c2ccc(F)cc2)cs1	nt	nt	nt	nt	nt	17%
CCOC(=O)C1CCCN(C(=O)CC(C)c2ccccc2)C1 (stereo not drawn)	9%	4%	1%	-18	2%	13µM*
C=C1C=C(C(F)F)n2ncc(C(=O)N3CCN(c4ccccn4)CC3)c2N1	nt	nt	nt	nt	nt	-4%
N#Cc1c2ccc(OCC(=O)NCc3ccco3)cc2n2ccccc12	0%	1%	-19%	-1	-4%	-24%
c1ccc2c(c1)CCN(c1ncnc3c1[nH]c1ccccc13)C2	-4%	-38%	10%	?	-8%	-99%
COc1ccc2oc(=N)c(C(=O)Nc3ccccc3)cc2c1	3%	?	5%	-9	-2%	50%
CC(NC(=O)Nc1nnc(C(F)(F)F)s1)(C(F)(F)F)C(F)(F)F	27%	19%	10%	-94*	2%	-80%
CCC1CCCCN1CCCNC(=O)c1[nH]c2ccccc2c1Sc1ccc(Cl)cc1 (stereo not drawn)	nt	nt	3%	nt	nt	nt
COc1ccc(C(=O)COC(=O)c2cccs2)cc1	nt	?	10%	nt	1%	13µM*
COc1ccc(-c2cc(C(=O)Nc3cc(C)ccc3O)no2)cc1	0%	15%	1%	0	-3%	?
CCOC(=O)c1sc(N)c(C(=O)Nc2ccccc2)c1C	6%	8%	-13%	2	-7%	13µM*
O=C(Nc1nccs1)c1cncc(Br)c1	-4%	20%	18%	3	3%	3.5µM*
CC1CCN(Cc2c(C(=O)N/N=C/c3cc(Br)ccc3O)nnn2-c2nonc2N)CC1	-15%	17%	9%	-4	0%	-44%
CC(C)(C)CC(=O)Nc1nnc(C(F)(F)F)s1	?	8%	3%	-15	-1%[46.1 µM]	24%
CC(Nc1ccc(Br)cc1)C(=O)N/N=C/c1ccccc1OCc1ccccc1 (stereo not drawn)	25%	?	1%	-13	1%	-1%
COc1ccc(-c2cn(Cc3ccc(C)cc3)nn2)cc1	-17%	nt	-4%	5	-1%	8.9µM*
Cc1ccc(N2C(=O)c3ccccc3NC2c2ccccc2O)cc1 (stereo not drawn)	?	?	3%	9	-1%	1.6µM*
CCOc1ccc(C(c2c(NC(=O)c3ccccc3)sc(C)c2C)N2CCN(C)CC2)cc1 (stereo not drawn)	16µM*	29%	0%	-18	-3%[46.1 µM]	-54%
N#CC1=C(N)N2C(=C(C#N)C1c1cccc(Br)c1)Nc1ccccc12 (stereo not drawn)	-11%	-6%	14%	0	-8%[46.1 µM]	-70%
CC1CCc2nc(NC(=O)Cc3cccs3)sc2C1 (stereo not drawn)	20%	?	2%	1	-6%	5.6µM*
SMILES	N370S GC mod	p53 reactivation	GLS inhibitor	TSHR antagonist	TCR act	BRCA1 expr up
CC[C@@H](C(=O)[C@@H](C)[C@@H](O)[C@H](C)CCc1ccc(C)c(O)c1C(=O)O)[C@H]1O[C@](CC)([C@H]2CC[C@](O)(CC)[C@H](C)O2)C[C@@H]1C	14%	nt	-9%	-84*	4%	-74%
COc1ccc(C(=O)OCC(=O)c2ccc[nH]2)c(OC)c1	nt	?	-4%	8	-1%	8.9µM*
CCOC(=O)c1ccc(-c2ccc(/C=N/NC(=O)Cc3nnc(N)s3)o2)cc1	9%	10%	4%	?	-2%	2.2µM*
CCC(=O)OC1(C)C(=O)C=C2C=C(c3ccsc3)OC=C2C1=O (stereo not drawn)	9%	0%	1%	-19	1%	2%
Cc1ccc(/C=C/C(=O)c2ccccc2O)cc1	9%	23%	3%	-3	-1%	0%
Cc1cccc(-c2csc(N3CCC(C(N)=O)CC3)n2)c1	nt	nt	nt	-6	nt	nt
CCCCNC(=O)N(C)c1nc2ccccc2s1	9%	10%	19%	-16	1%	4.5µM*
CC(=O)N(c1ccc(Cl)cc1)C1SC(=O)N(c2ccccc2)C1=O (stereo not drawn)	nt	nt	nt	nt	nt	16%
CN(C)c1ccc(NC(=S)c2ccc3ccccc3n2)cc1	-4%	23%	-24%	-91*	0%	-5%
COc1ccc(OC)c(/C=C2\Cc3ccccc3C2=O)c1	nt	nt	nt	nt	nt	0%
COc1ccc(CCN(C)C(=O)CCc2nnc(-c3ccccc3)o2)cc1OC	22%	10%	-1%	30	4%	?
CCOC(=O)c1c(NC(=O)CSc2cn(CCNC(=O)c3ccc(OC)c(OC)c3)c3ccccc23)sc2c1CCCC2	nt	nt	8%	nt	nt	-11%
O=C(c1ccc2c(=O)n(Cc3ccccc3Cl)c(=S)[nH]c2c1)N1CCCC1	2%	2%	-12%	-2	-5%	-10%
Cc1ccc(CNC(=O)c2ccc(C)s2)cc1	nt	nt	0%	nt	-1%	13µM*
c1coc(CNc2nc3ccccc3s2)c1	7%	?	0%	2	-2%	3.2µM*
Cc1ccc(NC(=O)c2ccccc2)cc1	3%	?	-23%	-1	17%	3.5µM*
CCCn1nc(NC(=O)c2ccccn2)c2cc3cc(C)ccc3nc21	4%	-4%	-1%	15	-2%	11µM*
Cc1cc(C(=O)OCC(N)=O)c(C)n1-c1ccccc1	-9%	8%	?	-2	-3%	33%
Cn1c(SCC(=O)NC2CC2)nnc1-c1cccs1	?	35µM*	3%	-10	7%	26%
O=S(=O)(c1cccc(Cl)c1)N1CCN(c2nc(-c3cccs3)nc3ccccc23)CC1	nt	nt	nt	nt	nt	0%
O=C(Nc1ccc2ncccc2c1)c1ccccc1Br	-8%	nt	1%	5	nt	7.1µM*
